Results: PubChem BioAssay (Tox21)
Several values for one entry are separate records, joined by “and”; a condition that tells them apart may be missing. Identical values can stand only once. Results filed as inconclusive are left out. Activity calls are given as the source filed them. Unless noted, the call rests on the fitted dose curve; in most records, active means well fitted curve in the direction sought with a large enough effect in the repeat runs; inconclusive means weak or mixed curves; inactive means no such curve, though single readings can be large; an effect the other way counts as inactive or inconclusive.

Legend:
[1] = qHTS assay to identify small molecule agonists of the hypoxia (HIF-1) signaling pathway - cell viability counter screen (AID 1224844; calls by dose curve; further: nearly all actives have a fitted effect of over 50% in size)
Outline: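 HRE-bla ME-180; 0.5% dFBS; cpd 17 h, 37C, 5% CO2; CellTiter-Glo lum., 30 min RT, post-FRET read, same wells.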

[2] = qHTS assay to identify small molecule agonists of H2AX (AID 1224845; active means well fitted activation curve with a large enough effect in the signal ratio in the repeat runs, not every such curve was filed as active; the % refers to the signal ratio)
Outline: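 Wild-type CHO-K1 cells plated overnight, then exposed 3 hr at 37C to compounds at 15 concentrations (0.76% DMSO). Lysed, then HTRF anti-pH2AX(S139)-cryptate/anti-H2AX-d2 detection after 24 hr at room temperature; emissions 665 and 620 nm.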

[3] = qHTS assay to identify small molecule agonists of the hypoxia (HIF-1) signaling pathway (AID 1224846; active means well fitted activation curve with a large enough effect in the signal ratio in the repeat runs, not every such curve was filed as active; the % refers to the signal ratio)
Outline: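 Reporter induction in HRE-bla ME-180 cells is taken as agonism: cells sit 5 hrs after plating, receive compounds or DMSO only, incubate 17 hrs at 37C under 5% CO2, and are loaded with CCF4-AM for beta-lactamase FRET measurement.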

[4] = qHTS assay to identify small molecule agonists of H2AX - cell viability counter screen (AID 1224847; calls by dose curve; further: top concentration of the series differs between compounds; nearly all actives have a fitted effect of over 30% in size)
Outline: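 After overnight plating of 1000 CHO-K1 cells per well, a 15-concentration compound series was applied for 3 hr at 37C. Luminescence from CellTiter-Glo, read following 30 min at room temperature, reflected cell viability.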

[5] = qHTS assay to identify small molecule antagonists of the estrogen related receptor (ERR) signaling pathway from Tox21 library (AID 1224848); further: nearly all actives have a fitted effect of over 50% in size
Outline: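 First, 2,000 ERR cells per well were plated and held 6 h at 37 C/5% CO2. Next, compounds in DMSO were pinned in and left 18 h at 37 C. Finally, ONE-Glo was added and luminescence read after 30 min at room temperature.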

[6] = qHTS assay to identify small molecule agonists of the estrogen related receptor (ERR) signaling pathway from Tox21 library (AID 1224849; calls by dose curve; further: nearly all actives have a fitted effect of over 15% in size); details: ERR reporter cell line, ONE-Glo luciferase, 18 h
Outline: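 Tox21 compounds tested for ERR agonism in an NTP reporter cell line: 18 h treatment at 37 C, then ONE-Glo luminescence.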

[7] = qHTS RealTime-Glo MT Cell Viability Assay in HepG2 cells - 24 hour (AID 1224867); further: nearly all actives have a fitted effect of over 50% in size
Outline: (§1)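 Viability was tracked continuously by NanoLuc luminescence from prosubstrate reduced by living HepG2 cells, at successive time points over 40 h of compound exposure. Cells with reagent were preincubated 5 h at 37 °C before compound addition.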

[8] = qHTS RealTime-Glo MT Cell Viability Assay in HEK293 cells - 32 hour (AID 1224868); further: top concentration of the series differs between compounds; nearly all actives have a fitted effect of over 50% in size
Outline: (§2)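 Viability tracked continuously by luminescence as live cells reduce a prosubstrate for NanoLuc; HEK293 cells preincubated 5 h, compound-treated at 37 C, and read at 0, 8, 16, 24, 32 and 40 h.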

[9] = A CellTox Green Cytotoxicity Assay to monitor cytotoxicity in HEK293 cells - 0 hour (AID 1224869); further: nearly all actives have a fitted effect of over 50% in size
Outline: (§3)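 Tox21 screen in HEK293: membrane-impermeant cyanine dye fluoresces on binding dead-cell DNA; compound pinned 5 h post-seeding, plates held at 37 C, signal read repeatedly through 40 h.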

[10] = qHTS RealTime-Glo MT Cell Viability Assay in HepG2 cells - 40 hour (AID 1224870); further: nearly all actives have a fitted effect of over 50% in size
Outline: (§4)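 HepG2 cells mixed with RealTime-Glo MT reagents (NanoLuc plus cell-permeant prosubstrate) were seeded at 600 cells/well, incubated 5 h at 37 C/5% CO2, then pinned with compounds in DMSO; nonlytic luminescence tracked viability during 40 h treatment.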

[11] = A CellTox Green Cytotoxicity Assay to monitor cytotoxicity in HEK293 cells - 40 hour (AID 1224871); further: nearly all actives have a fitted effect of over 45% in size
Outline: as §3

[12] = qHTS RealTime-Glo MT Cell Viability Assay in HEK293 cells - 16 hour (AID 1224872)
Outline: as §2

[13] = qHTS RealTime-Glo MT Cell Viability Assay in HepG2 cells - 8 hour (AID 1224873); further: nearly all actives have a fitted effect of over 55% in size
Outline: as §4

[14] = qHTS RealTime-Glo MT Cell Viability Assay in HEK293 cells - 40 hour (AID 1224874); details: RealTime-Glo luminescence; max response: hits give low values; further: nearly all actives have a fitted effect of over 50% in size
Outline: (§5)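 HEK293 + NanoLuc + prosubstrate, 600 cells/well; 5 h, 37 C/5% CO2; compound 23 nL in DMSO by pintool; 37 C; luminescence read at 0, 8, 16, 24, 32 and 40 h time points.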

[15] = A CellTox Green Cytotoxicity Assay to monitor cytotoxicity in HEK293 cells - 24 hour (AID 1224875); further: nearly all actives have a fitted effect of over 45% in size
Outline: as §3

[16] = A CellTox Green Cytotoxicity Assay to monitor cytotoxicity in HepG2 cells - 16 hour (AID 1224876); further: nearly all actives have a fitted effect of over 45% in size
Outline: (§6)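 Measurements at 0, 8, 16, 24, 32 and 40 h of treatment captured CellTox Green fluorescence in HepG2 cells that had been co-plated with reagent and preincubated 5 h at 37 C/5% CO2.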

[17] = qHTS RealTime-Glo MT Cell Viability Assay in HepG2 cells - 32 hour (AID 1224877); further: nearly all actives have a fitted effect of over 55% in size
Outline: as §1

[18] = qHTS RealTime-Glo MT Cell Viability Assay in HEK293 cells - 0 hour (AID 1224880); further: top concentration of the series differs between compounds; nearly all actives have a fitted effect of over 45% in size
Outline: as §5

[19] = A CellTox Green Cytotoxicity Assay to monitor cytotoxicity in HepG2 cells - 24 hour (AID 1224878); further: nearly all actives have a fitted effect of over 45% in size
Outline: as §6

[20] = A CellTox Green Cytotoxicity Assay to monitor cytotoxicity in HepG2 cells - 40 hour (AID 1224879); further: nearly all actives have a fitted effect of over 40% in size
Outline: as §6
On the % scale 0 is the no-effect control and ±100 the full control effect.

CCC[N+](CCC)(CCC)CCC
inactive: Potency [1] | Potency [2] | outcome [3] | Potency [4] | Potency [5] | activity change, positive = activation ([6]; at 92.4 µM (top of the series)) -9.29% | Potency [7] | Potency [8] | Potency [9] | Potency [10] | Potency [11] | Potency [12] | Potency [13] | max response [14] 6.01% | Potency [15] | Potency [16] | Potency [17] | outcome [18]

CCC(C)(C)O
inactive: Potency [1] | Potency [2] | outcome [3] | Potency [4] | Potency [7] | Potency [8] | Potency [9] | Potency [10] | Potency [11] | Potency [12] | Potency [13] | max response [14] 6.83% | Potency [16] | Potency [17] | Potency [19] | Potency [20] | outcome [18]

NP(N)(=O)NC(=O)c1ccc(F)cc1
inactive: Potency [1] | Potency [2] | outcome [3] | Potency [4] | Potency [5] | activity change, positive = activation ([6]; at 42.5 µM (top of the series)) -0.0729% | Potency [7] | Potency [8] | Potency [9] | Potency [10] | Potency [11] | Potency [12] | Potency [13] | max response [14] 1.36% | Potency [15] | Potency [16] | Potency [17] | Potency [19] | outcome [18]

CC(C)(C)NCC(O)c1ccccc1Cl (stereo not given)
inactive: Potency [1] | Potency [2] | outcome [3] | Potency [4] | Potency [5] | activity change, positive = activation ([6]; at 42.5 µM (top of the series)) 4.93% | Potency [7] | Potency [8] | Potency [9] | Potency [10] | Potency [11] | Potency [12] | Potency [13] | max response [14] 4.08% | Potency [15] | Potency [16] | Potency [17] | Potency [19] | Potency [20] | outcome [18]

Nc1c(Br)cc(Br)c2c1C(=O)c1ccccc1C2=O
inactive: activity change, negative = cytotoxicity [1] 1.81% [at 15.8 µM] | activation (H2AX phosphorylation) [2] 2.27% [at 31.6 µM] | activation [3] 0.237% [at 15.8 µM] | activity change, negative = cytotoxicity [4] -4.33% [at 31.6 µM] | activity, negative = inhibition [5] 31.1% [at 19 µM] | activity change, negative = cytotoxicity [7] -0.948% [at 15.8 µM] | cytotoxicity [9] -2.18% [at 15.8 µM] | activity change, negative = cytotoxic [10] 16.3% [at 15.8 µM] | cytotoxicity increase [11] -1.3% [at 15.8 µM] | viability change, negative = cytotoxic [13] -13.9% [at 15.8 µM] | activity change [15] -4.1% [at 15.8 µM, hits give high values] | cytotoxicity increase [16] -4.68% [at 15.8 µM] | activity change, negative = cytotoxic [17] 5.09% [at 15.8 µM] | cytotoxicity [19] -5.93% [at 15.8 µM] | activity change, negative = cytotoxicity [18] -4.62% [at 15.8 µM]

NC(=S)c1c(Cl)cccc1Cl
inactive: Potency [1] | Potency [2] | outcome [3] | Potency [4] | Potency [7] | Potency [8] | Potency [9] | Potency [10] | Potency [11] | Potency [12] | Potency [13] | max response [14] -2.31% | Potency [15] | Potency [16] | Potency [17] | Potency [19] | outcome [18]

c1ccc2c(c1)sc1ccccc12
inactive: Potency [1] | Potency [2] | outcome [3] | Potency [4] | Potency [5] | activity change, positive = activation ([6]; at 42.5 µM (top of the series)) 0.495% | activity change, positive = activation ([6]; at 92.4 µM (top of the series)) -4.7% | Potency [8] | Potency [9] | Potency [10] | Potency [12] | Potency [13] | max response [14] 0.709% and -2.64% | Potency [15] | Potency [16] | Potency [17] | Potency [19] | Potency [20] | outcome [18]
